Bioassay records: PubChem BioAssay, National Center for Advancing Translational Sciences (NCATS)
An excerpt weighted towards active compounds, which were near 11% of everything screened.
HPGD inh – qHTS Assay for Inhibitors of HPGD (15-Hydroxyprostaglandin Dehydrogenase); AID 894, 2007; 15-hydroxyprostaglandin dehydrogenase [NAD(+)] (Homo sapiens), P15428; Potency, µM, most hits filed as inhibitors; 150,000 compounds, 4.3% hits; purified HPGD, NADH fluorescence kinetic, PGE2 substrate
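NADH formation kinetics: reaction with 30 uM PGE2 and 1 mM NAD+ (final), 20 nM enzyme, Tris-HCl pH 8 with Tween 20, after 15 min compound preincubation at room temperature. Fluorescence change, last versus first of five reads.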
PNC inhibitor – High Content Assay for Compounds that inhibit the Assembly of the Perinucleolar Compartment; PC3M PTB-GFP, PNC prevalence imaging, 16 h; stronger effect = lower value; activity change (PNC), negative = inhibition, % at 10 µM; 140,000 compounds, 3.1% hits; AID 2417, 2010;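 active = readout at or below -70, meaning at least 70% loss of cells showing the perinucleolar compartment, a nuclear body marking cancer cells; inconclusive = readout between -30 and a set limit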
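Read-out is percentage of cells bearing a perinucleolar compartment, from automated 20x imaging of fixed, Hoechst-stained PC3M PTB-GFP cells. Cells were seeded 4 h, then exposed 16 h to compound (23 nl of library stock) in duplicate plates.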
ALDH1A1 block – qHTS Assay for Inhibitors of Aldehyde Dehydrogenase 1 (ALDH1A1); Aldehyde dehydrogenase 1A1 (Homo sapiens), P00352; AID 1030, 2008; Potency, µM (doses to about 75.3 µM), actives largely listed as inhibitors; Purified ALDH1A1, NADH fluorescence, propionaldehyde substrate; 220,000 compounds, 7.3% hits
Target sequence (P00352 whole entry, looked up): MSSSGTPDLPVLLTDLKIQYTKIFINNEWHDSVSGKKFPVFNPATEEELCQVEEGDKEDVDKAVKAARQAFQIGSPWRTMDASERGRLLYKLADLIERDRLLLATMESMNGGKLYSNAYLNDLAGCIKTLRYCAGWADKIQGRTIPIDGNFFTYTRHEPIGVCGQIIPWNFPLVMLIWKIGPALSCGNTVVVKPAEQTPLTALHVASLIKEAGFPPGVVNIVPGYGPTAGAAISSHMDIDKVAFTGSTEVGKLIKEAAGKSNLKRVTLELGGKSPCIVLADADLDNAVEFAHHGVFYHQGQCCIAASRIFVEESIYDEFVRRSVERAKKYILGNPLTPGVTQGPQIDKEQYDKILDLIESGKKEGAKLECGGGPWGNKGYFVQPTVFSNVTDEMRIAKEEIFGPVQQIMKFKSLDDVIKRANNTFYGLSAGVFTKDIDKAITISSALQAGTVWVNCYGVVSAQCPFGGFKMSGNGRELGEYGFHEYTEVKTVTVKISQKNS
Each line names hits and unclear results; the compound was inactive in the other large screens. Unless noted, calls follow the shape of the dose curve; as a rule, active = well fitted inhibition curve with a large enough effect (not every such curve was filed as active); inconclusive = small, poorly fitted or top-dose-only effect, or another doubt; inactive = no such curve, though single readings can be large or run the other way.

CC1(C)CC23C(=O)CCC(O)C2(C)CCC13 (stereo not drawn)	ALDH1A1 block inconclusive (no result: PNC inhibitor)
CCCCC(=O)c1c(O)c2ccccc2oc1=O	PNC inhibitor inconclusive
CCn1c(SCC(=O)c2ccc(F)cc2)nnc1-c1ccoc1C	HPGD inh inconclusive, PNC inhibitor inconclusive, ALDH1A1 block 22µM
Cc1cc(OCC(O)CNC(C)(C)C)ccc1Cl (stereo not drawn)	none (no result: HPGD inh, PNC inhibitor)
c1ccc2cc(CSCc3nc4ccccc4[nH]3)ccc2c1	PNC inhibitor inconclusive
CN(C(=S)Nc1cccnc1)c1ccc(O)cc1	ALDH1A1 block 14µM
O=C1c2ccc(Br)cc2C(=O)N1c1ccc(Cc2ccncc2)cc1	none (no result: HPGD inh, PNC inhibitor)
CC1=C(C(=O)Nc2ccccc2F)C(c2cccs2)NC(=S)N1 (stereo not drawn)	ALDH1A1 block 13µM (no result: HPGD inh, PNC inhibitor)
[O-]/C(=C(\C(=S)NCc1ccccc1)[n+]1ccccc1)c1ccc(Cl)cc1	ALDH1A1 block 8.9µM (no result: HPGD inh, PNC inhibitor)
NNC(=O)COc1ccc(C(F)(F)F)cc1	none (no result: HPGD inh, PNC inhibitor)
O=C(c1cc2c(s1)CCCC2)N1CCN(C(=O)C2CCCO2)CC1 (stereo not drawn)	ALDH1A1 block inconclusive
C=CCn1c(=S)[nH]c2nc3c(cc2c1=O)CCCC3	ALDH1A1 block inconclusive
Clc1ccccc1OCc1nnc(-c2ccccc2Br)o1	HPGD inh 20µM, ALDH1A1 block inconclusive
O=C1C2C3C=CC(C3)C2C(=O)N1Cc1ccccc1 (stereo not drawn)	PNC inhibitor inconclusive, ALDH1A1 block inconclusive
Cc1ccc(NS(=O)(=O)c2cc(C(=O)O)ccc2Cl)cc1C	none (no result: PNC inhibitor)
COc1cccc(C(=O)Nc2ccccc2OC(F)(F)F)c1	none (no result: HPGD inh, PNC inhibitor)
COc1ccc(NC(=O)N2CC3(CCN(C(=O)c4cc(C(F)(F)F)cc(C(F)(F)F)c4)CC3)C2)cc1	ALDH1A1 block inconclusive (no result: PNC inhibitor)
O=C(CSc1nncc2ccccc12)N1CCCCC1	ALDH1A1 block 10µM (no result: HPGD inh, PNC inhibitor)
Cn1c(=O)c2c(nc(CN3CCN(C(=O)c4ccco4)CC3)n2CCCc2ccccc2)n(C)c1=O	ALDH1A1 block 1.3µM
CC1=C(/C=C/C(C)=C/C=C/C(C)=C/C(=O)O)C(C)(C)CCC1O (stereo not drawn)	ALDH1A1 block 6.31µM (no result: HPGD inh, PNC inhibitor)
Cc1cc(C)c(S(=O)(=O)n2ccc(-c3ccc(OCCN(C)c4ccccn4)cc3)n2)c(C)c1	none
CC(=O)Nc1ccc(-c2nnn(CC(=O)Nc3ccc4c(c3)OCO4)n2)cc1Cl	none (no result: HPGD inh, PNC inhibitor)
COc1ccc(/C=N/NC(=O)Cn2nc([N+](=O)[O-])cc2C)c(OC)c1OC	none (no result: HPGD inh, PNC inhibitor)
O=C(CSc1nc2ccccc2c(=O)n1Cc1ccco1)N1CCCCCC1	ALDH1A1 block inconclusive
O=Nc1c2ccc[nH]c-2c2ccc([N+](=O)[O-])cc12	none (no result: HPGD inh, PNC inhibitor)
CN(C)CCCNCCCNC(=O)c1ccncc1	none
COC(=O)COc1ccc(/C=N/NC(=O)c2ccc(N(Cc3ccccc3)S(C)(=O)=O)cc2)cc1	none
COc1c(O)c(O)cc2c1oc1c3cc(C)ccc3oc(=O)c21	HPGD inh 14.1µM (no result: PNC inhibitor)
Cc1ccc(-c2nc(CSCC(=O)N3CCN(c4ccccn4)CC3)c(C)o2)cc1	ALDH1A1 block inconclusive
O=C(CCCC(=O)NNC(=O)Nc1ccccc1)NNC(=O)Nc1ccccc1	none (no result: HPGD inh, PNC inhibitor)
CCN1CCN(c2c(C(=O)c3ccc(OC)cc3)cnc3ccccc23)CC1	ALDH1A1 block 2.82µM (no result: HPGD inh, PNC inhibitor)
CCNc1ccc(C(=O)OC(C(=O)NC(N)=O)C(C)C)cc1[N+](=O)[O-] (stereo not drawn)	none (no result: HPGD inh, PNC inhibitor)
O=C1NC(=S)S/C1=C\c1ccc(SCc2ccccc2)o1	HPGD inh 17.8µM, ALDH1A1 block inconclusive
O=C(COc1ccc(Cl)cc1)N1CCN(c2ccc([N+](=O)[O-])c(N3CCCCC3)c2)CC1	ALDH1A1 block 2.5µM
Cc1nc(NC(=O)CC(C)C)sc1-c1csc(Nc2ccc(Cl)cc2)n1	HPGD inh inconclusive, ALDH1A1 block inconclusive
O=C(COC(=O)c1cc(S(=O)(=O)N2CCCCC2)ccc1N1CCOCC1)NC1CCS(=O)(=O)C1 (stereo not drawn)	none (no result: HPGD inh, PNC inhibitor)
CCCS(=O)(=O)c1c(S(=O)(=O)CCC)c2c3ccccc3ccn2c1C(=O)OC	HPGD inh inconclusive, PNC inhibitor -105, ALDH1A1 block inconclusive
O=C(CSc1nc2[nH]ncc2c(=O)[nH]1)c1ccccc1	none (no result: HPGD inh, PNC inhibitor)
N#C/C(=C\c1cn(Cc2ccc(C#N)cc2)c2ccccc12)C(=O)NCc1cccs1	PNC inhibitor -116
N#Cc1ccc(COC(=O)c2ccccn2)cc1	none (no result: HPGD inh, PNC inhibitor)
CC(C)CNc1nc(N)[nH]c(=O)c1NC=O	none (no result: PNC inhibitor)
CCCCOc1ccc(CNC(=S)N/N=C/c2ccc(OC)c(OC)c2)cc1	HPGD inh 16µM
C/C(CC(C)(C)c1ccccc1)=N\NS(=O)(=O)c1ccccc1	ALDH1A1 block 12.6µM (no result: HPGD inh, PNC inhibitor)
COc1ccc(NS(=O)(=O)c2cccs2)cn1	none (no result: HPGD inh, PNC inhibitor)
COc1ccc(N2C(=O)CC(N3CCN(S(=O)(=O)c4c(F)cccc4F)CC3)C2=O)cc1OC (stereo not drawn)	ALDH1A1 block 14µM
CCn1c(-c2ccccc2)csc1=Nc1ccc(S(=O)(=O)O)cc1	none
CC(C)CCN1CCN(CC#Cc2ccccc2)CC1CCO (stereo not drawn)	none (no result: HPGD inh, PNC inhibitor)
O=C(c1ccc(F)cc1)N1CCN(c2ccc([N+](=O)[O-])c(N3CCCCC3)c2)CC1	PNC inhibitor inconclusive (no result: HPGD inh)
Brc1cc2c(cc1/C=N/Nc1nc(N3CCCC3)nc(N3CCOCC3)n1)OCO2	PNC inhibitor inconclusive, ALDH1A1 block 14.1µM
NNS(=O)(=O)c1cc(C(=O)O)cc(C(=O)O)c1	none (no result: PNC inhibitor)
CC(C)CC(=O)OCC(=O)Nc1ccccc1Sc1ccccc1	PNC inhibitor inconclusive
CCn1c(SCc2ccc([N+](=O)[O-])cc2)nnc1C(C)NC(=O)c1ccc(C)cc1 (stereo not drawn)	none
Cc1ccc(C2/C(=C(/O)c3ccccc3)C(=O)C(=O)N2CCN2CCOCC2)o1 (stereo not drawn)	ALDH1A1 block inconclusive
CC(CCc1ccccc1)NC(=O)CN1CCN(Cc2ccccc2)C1=O (stereo not drawn)	none
CCOC(=O)/C=C1\CC(=O)Nc2cc(C)c(C)cc2N1	none
Cc1nn(C)c(C)c1CNC(=O)Nc1cccc(Cl)c1C	none (no result: HPGD inh, PNC inhibitor)
COc1ccc(C(=O)CSC2=C(C#N)C3(CCCCC3)C(C#N)=C(N)N2)cc1	ALDH1A1 block 8.9µM (no result: HPGD inh)
CCN(CC(=O)Nc1c(C(=O)OC)[nH]c2ccc(C)cc12)c1ccc2c(c1)OCO2	PNC inhibitor -119.5, ALDH1A1 block 14.1µM (no result: HPGD inh)
Cc1ccc(C2C3=C(CCCC3=O)N=C3c4ccccc4C(=O)C32)cc1 (stereo not drawn)	none
OCCNc1nc(Nc2ccccc2)nc(Nc2ccccc2)n1	none
O=C(O)CCC(=O)Nc1ccc(C(=O)N2CCCCC2)cc1	HPGD inh 0.71µM
CCN1C(=O)/C(=C/N2CC(C)CC(C)C2)SC1=S (stereo not drawn)	PNC inhibitor -88.8, ALDH1A1 block inconclusive
